Measured values as given in PubChem BioAssay (Tox21).
Several values for one entry are separate records, joined by “and”; a condition that tells them apart may be missing. Identical values can stand only once. Results filed as inconclusive are left out. Entries that show only a call come without a potency. The source holds several records for some structures; these can differ, active in one and inactive in another. Activity calls are given as the source filed them. Unless noted, the call rests on the fitted dose curve; in most records, active means well fitted curve in the direction sought with a large enough effect in the repeat runs; inconclusive means weak or mixed curves; inactive means no such curve, though single readings can be large; an effect the other way counts as inactive or inconclusive.

How the values were obtained:
[1] = target: Estrogen receptor beta (Homo sapiens) (UniProt Q92731); test: qHTS assay to identify small molecule agonists of the estrogen receptor beta (ER-beta) signaling pathway (AID 1259377; active means well fitted activation curve with a large enough effect in the signal ratio in the repeat runs, not every such curve was filed as active; the % refers to the signal ratio)
Estrogen receptor beta (Homo sapiens), sequence (Q92731 whole entry, looked up, the tested form may be a part): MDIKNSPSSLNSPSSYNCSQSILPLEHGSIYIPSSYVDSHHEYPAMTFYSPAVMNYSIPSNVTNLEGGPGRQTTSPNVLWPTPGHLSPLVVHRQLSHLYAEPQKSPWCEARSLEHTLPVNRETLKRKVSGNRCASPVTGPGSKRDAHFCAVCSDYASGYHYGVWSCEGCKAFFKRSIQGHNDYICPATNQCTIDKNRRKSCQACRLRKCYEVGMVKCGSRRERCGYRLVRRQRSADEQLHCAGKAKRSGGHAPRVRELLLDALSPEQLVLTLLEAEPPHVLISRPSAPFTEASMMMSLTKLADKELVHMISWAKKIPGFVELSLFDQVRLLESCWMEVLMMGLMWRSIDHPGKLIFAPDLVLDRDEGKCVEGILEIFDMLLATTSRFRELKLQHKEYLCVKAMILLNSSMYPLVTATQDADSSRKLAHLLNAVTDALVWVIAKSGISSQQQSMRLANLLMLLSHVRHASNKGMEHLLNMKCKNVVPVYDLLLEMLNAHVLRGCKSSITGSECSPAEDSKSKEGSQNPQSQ
Method in brief: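 Agonist mode cell assay in GripTite HEK293T cells expressing an ER-beta fusion that drives beta-lactamase from an Upstream Activator Sequence; 16 hr compound exposure at 37C, then 2 h LiveBLAzer B/G FRET substrate at room temperature, fluorescence read-out.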

[2] = qHTS assay to identify small molecule agonists of the androgen receptor (AR) signaling pathway in the presence of an antagonist - cell viability counter screen (AID 1259379); further: nearly all actives have a fitted effect of over 25% in size; further: potency means the concentration at half of the fitted maximal effect
Method in brief: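 Counter screen for cell viability run in parallel with the AR agonist-mode luciferase assay. MDA-kb2 cells were co-treated with nilutamide (3.0uM final) and compounds, then incubated 16 hr at 37C, and CellTiter-Fluor fluorescence was measured.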

[3] = qHTS assay to identify small molecule agonists of the estrogen receptor beta (ER-beta) signaling pathway - cell viability counter screen (AID 1259380); further: nearly all actives have a fitted effect of over 30% in size; further: potency means the concentration at half of the fitted maximal effect
Method in brief: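 In this qHTS counter screen, HEK293T cells carrying an ER-beta/UAS beta-lactamase reporter, grown in 2% charcoal-stripped FBS, received compound for 16 hr; ATP-based CellTiter-Glo luminescence was then read after 30 min at room temperature.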

[4] = target: Androgen receptor (Homo sapiens) (UniProt P10275); test: qHTS assay to identify small molecule agonists of the androgen receptor (AR) signaling pathway in the presence of an antagonist (AID 1259381; calls by dose curve; further: nearly all actives have a fitted effect of over 15% in size)
Androgen receptor (Homo sapiens), sequence (P10275 whole entry, looked up): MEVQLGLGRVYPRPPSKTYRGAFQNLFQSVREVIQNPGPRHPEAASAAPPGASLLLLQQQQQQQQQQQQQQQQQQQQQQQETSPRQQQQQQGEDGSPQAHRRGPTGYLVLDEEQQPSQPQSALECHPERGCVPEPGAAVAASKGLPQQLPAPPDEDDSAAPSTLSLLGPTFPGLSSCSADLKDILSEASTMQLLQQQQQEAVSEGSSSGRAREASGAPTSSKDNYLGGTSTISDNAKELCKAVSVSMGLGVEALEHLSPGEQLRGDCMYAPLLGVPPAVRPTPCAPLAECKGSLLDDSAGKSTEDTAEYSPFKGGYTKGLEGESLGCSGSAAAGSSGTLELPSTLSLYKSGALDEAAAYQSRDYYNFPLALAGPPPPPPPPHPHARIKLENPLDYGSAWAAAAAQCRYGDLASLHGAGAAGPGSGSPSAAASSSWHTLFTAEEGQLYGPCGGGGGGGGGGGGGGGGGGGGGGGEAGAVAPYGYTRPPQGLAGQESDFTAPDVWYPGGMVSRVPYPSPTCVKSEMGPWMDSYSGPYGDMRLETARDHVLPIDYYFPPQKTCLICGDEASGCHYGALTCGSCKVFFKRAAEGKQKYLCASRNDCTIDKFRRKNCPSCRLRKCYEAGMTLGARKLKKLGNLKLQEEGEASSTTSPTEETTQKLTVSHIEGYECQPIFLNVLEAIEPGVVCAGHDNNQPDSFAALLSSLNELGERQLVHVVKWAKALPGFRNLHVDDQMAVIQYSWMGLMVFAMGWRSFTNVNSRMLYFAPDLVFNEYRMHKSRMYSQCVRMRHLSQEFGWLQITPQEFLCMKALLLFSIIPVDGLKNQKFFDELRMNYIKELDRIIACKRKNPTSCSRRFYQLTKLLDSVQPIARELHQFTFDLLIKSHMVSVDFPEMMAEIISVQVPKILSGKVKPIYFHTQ
Method in brief: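 AR antagonist background: nilutamide 3.0uM final. Cell line: MDA-kb2, MMTV-driven luciferase, responsive to both AR and GR. Exposure 16hr, 37C, no CO2; ONE-Glo luminescence.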

[5] = qHTS assay to identify small molecule antagonists of the estrogen receptor beta (ER-beta) signaling pathway - cell viability counter screen (AID 1259382); further: series mostly up to about 92 µM; nearly all actives have a fitted effect of over 55% in size
Method in brief: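 HEK293T ER-beta-UAS-bla, 2% charcoal-stripped FBS; compounds + 1nM E2 16 hr 37C; CellTiter-Glo luminescence, 30 min RT.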

[6] = qHTS assay to identify small molecule agonists or antagonists of the thyroid stimulating hormone receptor (TSHR) signaling pathway - wild type cell line counter screen (AID 1259384; calls by dose curve)
Method in brief: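 Wild-type Hek293 cells, 800/well, 18 h at 37C, then compound with Ro20-1724 for 30 min RT. cAMP by HTRF (cAMP-d2/anti-cAMP cryptate), 1 h RT, fluorescence read. 15 concentrations, triplicates.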

[7] = target: Thyrotropin receptor (Homo sapiens) (UniProt P16473); test: qHTS assay to identify small molecule antagonists of the thyroid stimulating hormone receptor (TSHR) signaling pathway (AID 1259385; calls by dose curve; further: nearly all actives have a fitted effect of over 20% in size)
Thyrotropin receptor (Homo sapiens), sequence (P16473 whole entry, looked up): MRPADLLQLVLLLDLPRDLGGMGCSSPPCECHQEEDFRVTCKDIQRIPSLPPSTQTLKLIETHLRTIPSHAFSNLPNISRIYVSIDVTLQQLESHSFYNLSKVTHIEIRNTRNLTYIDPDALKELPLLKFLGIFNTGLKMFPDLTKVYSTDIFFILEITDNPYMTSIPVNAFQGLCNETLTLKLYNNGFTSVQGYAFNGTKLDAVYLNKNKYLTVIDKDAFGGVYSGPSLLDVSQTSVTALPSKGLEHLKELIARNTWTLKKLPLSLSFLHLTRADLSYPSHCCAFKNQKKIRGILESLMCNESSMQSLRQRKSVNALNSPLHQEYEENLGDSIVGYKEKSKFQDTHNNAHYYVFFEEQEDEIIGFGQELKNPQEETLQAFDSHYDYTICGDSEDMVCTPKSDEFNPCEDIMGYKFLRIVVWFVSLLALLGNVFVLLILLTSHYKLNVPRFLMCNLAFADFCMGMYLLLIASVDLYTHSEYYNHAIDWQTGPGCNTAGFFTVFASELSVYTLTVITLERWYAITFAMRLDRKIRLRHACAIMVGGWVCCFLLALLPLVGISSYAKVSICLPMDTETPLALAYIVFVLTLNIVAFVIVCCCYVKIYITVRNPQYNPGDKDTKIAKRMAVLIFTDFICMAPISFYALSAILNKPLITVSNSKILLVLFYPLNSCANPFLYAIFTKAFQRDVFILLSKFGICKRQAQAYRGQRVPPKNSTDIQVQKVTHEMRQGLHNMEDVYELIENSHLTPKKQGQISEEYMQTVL
Method in brief: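 TSHR-HEK293 cells (800/well) plated 18 h, then compounds with Ro20-1724 and TSH at 1.5 ng/mL final, 30 min at room temperature. cAMP quantified by HTRF (cAMP-d2/anti-cAMP-cryptate, 1 h); 15 concentrations in triplicate.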

[8] = qHTS assay to identify small molecule agonists of the estrogen receptor alpha (ER-alpha) signaling pathway in the presence of an antagonist - cell viability counter screen (AID 1259386);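 further: series mostly up to about 92 µM; cells exposed to compounds for 22 h at 37 °C before the viability read; nearly all actives have a fitted effect of over 30% in size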
Method in brief: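 Steps: 5-day stripped-FBS culture; seed and incubate 24hr; add ICI-182,780 (10.0nM final); pin 15-point compound titration; incubate 22hr at 37C; add CellTiter-Fluor at 21hr; read fluorescence.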

[9] = target: Progesterone receptor (Homo sapiens) (UniProt P06401); test: qHTS assay to identify small molecule agonists of the progesterone receptor (PR) signaling pathway (AID 1346784; calls by dose curve; further: nearly all actives have a fitted effect of over 30% in size)
Progesterone receptor (Homo sapiens), sequence (P06401 whole entry, looked up): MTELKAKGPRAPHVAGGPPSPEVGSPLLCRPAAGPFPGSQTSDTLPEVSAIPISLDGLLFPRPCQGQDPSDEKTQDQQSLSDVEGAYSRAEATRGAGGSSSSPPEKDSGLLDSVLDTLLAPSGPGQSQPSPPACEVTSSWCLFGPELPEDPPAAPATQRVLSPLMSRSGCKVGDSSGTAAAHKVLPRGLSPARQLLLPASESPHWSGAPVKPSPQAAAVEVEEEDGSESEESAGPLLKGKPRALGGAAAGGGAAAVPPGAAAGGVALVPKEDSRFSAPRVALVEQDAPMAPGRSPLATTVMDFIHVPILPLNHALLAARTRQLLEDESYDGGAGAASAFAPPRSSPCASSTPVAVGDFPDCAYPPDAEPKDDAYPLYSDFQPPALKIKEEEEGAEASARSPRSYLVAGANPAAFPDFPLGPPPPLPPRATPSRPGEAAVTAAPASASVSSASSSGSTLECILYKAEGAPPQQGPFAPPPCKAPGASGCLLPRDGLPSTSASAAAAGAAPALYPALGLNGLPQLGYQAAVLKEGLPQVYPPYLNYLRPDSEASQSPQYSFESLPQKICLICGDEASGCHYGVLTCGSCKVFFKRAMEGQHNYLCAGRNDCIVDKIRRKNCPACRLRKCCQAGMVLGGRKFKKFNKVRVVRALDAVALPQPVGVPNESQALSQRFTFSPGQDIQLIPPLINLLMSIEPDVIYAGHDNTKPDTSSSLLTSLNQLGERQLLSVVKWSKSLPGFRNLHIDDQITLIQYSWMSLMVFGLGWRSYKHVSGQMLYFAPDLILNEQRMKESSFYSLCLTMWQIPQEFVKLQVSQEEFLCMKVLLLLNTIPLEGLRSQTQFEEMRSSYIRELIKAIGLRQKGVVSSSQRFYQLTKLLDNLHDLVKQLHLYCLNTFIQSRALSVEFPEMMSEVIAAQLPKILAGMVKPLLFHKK
Method in brief: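 Cells (PR-UAS-bla HEK 293T, GripTite) were plated in assay medium containing 2% charcoal-stripped FBS and incubated 6 hr. Test compounds in DMSO were added for 16 hr at 37C. FRET substrate was then loaded for 2 hr at room temperature before fluorescence reading.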

[10] = qHTS assay to identify small molecule antagonists of the progesterone receptor (PR) signaling pathway - cell viability counter screen (AID 1346798); further: series mostly up to about 92 µM; nearly all actives have a fitted effect of over 50% in size
Method in brief: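 Counter screen for cytotoxicity: viability of PR-UAS-bla HEK293T cells was measured with CellTiter-Glo luminescence following 16 hr compound exposure in the presence of R5020.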

[11] = qHTS assay to identify small molecule agonists of the progesterone receptor (PR) signaling pathway - cell viability counter screen (AID 1346799; calls by dose curve; further: nearly all actives have a fitted effect of over 45% in size)
Method in brief: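 Cells (PR-UAS-bla HEK293T) are plated at 3,000/well in 2% charcoal-stripped FBS medium, rested 6 hr, dosed and incubated 16 hr at 37C. CellTiter-Glo is then added and luminescence measured after 30 min at room temperature.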

[12] = qHTS assay to identify small molecule antagonists of the TGF-beta/Smad signaling pathway - cell viability counter screen (AID 1346824); further: nearly all actives have a fitted effect of over 50% in size
Method in brief: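 SBE-bla HEK 293T cells, incubated overnight, then compound plus 0.25 ng/mL TGF-beta1 (stock added) for 5 hr at 37 C. Viability was read in the same wells by CellTiter-Glo luminescence after 30 min at room temperature.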

[13] = qHTS assay to identify small molecule agonists of the TGF-beta/Smad signaling pathway - cell viability counter screen (AID 1346829); further: top concentration of the series differs between compounds; nearly all actives have a fitted effect of over 45% in size
Method in brief: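 Compound-treated SBE-bla HEK 293T cells (5 hr, 37 C) were assessed for viability with CellTiter-Glo in parallel with the reporter read.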

[14] = qHTS assay to identify small molecule agonists of the TGF-beta/Smad signaling pathway (AID 1346859; active means well fitted activation curve with a large enough effect in the signal ratio in the repeat runs, not every such curve was filed as active; the % refers to the signal ratio; further: series mostly up to about 77 µM)
Method in brief: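 Reporter line: HEK 293T with stably integrated SBE-controlled beta-lactamase. Compound exposure lasts 5 hr at 37 C and 5% CO2; substrate loading follows for 2 hr at room temperature, with emission read at 460 and 530 nm.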

[15] = target: Thyrotropin-releasing hormone receptor (Homo sapiens) (UniProt P34981); test: qHTS assay to identify small molecule antagonists of the thyrotropin-releasing hormone receptor (TRHR) signaling pathway (AID 1346877; active means well fitted inhibition curve with a large enough effect in the repeat runs, not every such curve was filed as active; further: series mostly up to about 51 µM)
Thyrotropin-releasing hormone receptor (Homo sapiens), sequence (P34981 whole entry, looked up): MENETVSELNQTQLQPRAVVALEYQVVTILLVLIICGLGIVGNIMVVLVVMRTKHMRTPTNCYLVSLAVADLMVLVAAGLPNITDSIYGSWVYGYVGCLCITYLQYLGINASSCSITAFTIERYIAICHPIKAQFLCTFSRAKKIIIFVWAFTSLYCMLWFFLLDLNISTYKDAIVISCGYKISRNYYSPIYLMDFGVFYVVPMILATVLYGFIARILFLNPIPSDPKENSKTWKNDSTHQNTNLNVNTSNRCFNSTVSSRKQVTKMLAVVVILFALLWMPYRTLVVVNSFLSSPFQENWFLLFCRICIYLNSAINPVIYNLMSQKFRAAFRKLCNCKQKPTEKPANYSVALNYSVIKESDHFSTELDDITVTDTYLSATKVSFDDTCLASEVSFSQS
Method in brief: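 Human TRHR in HEK293 cells; inhibition of the intracellular calcium rise triggered by 1 nM TRH was followed by fluorescence over 3 min. Compounds were run at 15 concentrations, three replicates each.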

[16] = target: Thyrotropin-releasing hormone receptor (Homo sapiens) (UniProt P34981); test: qHTS assay to identify small molecule agonists of the thyrotropin-releasing hormone receptor (TRHR) signaling pathway (AID 1346891; calls by dose curve;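 further: HEK293 cells expressing TRHR with calcium dye readout; series mostly up to about 58 µM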)
Method in brief: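 Cells: TRHR-Hek293, seeded and incubated 18 h. Dye loading: 2 h at 37 °C. Compound added from DMSO stock by pin tool. Read-out: kinetic calcium fluorescence over 3 min.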

[17] = Human pregnane X receptor (PXR) small molecule agonists, qHTS cell viability counter screen (AID 1346977); further: nearly all actives have a fitted effect of over 50% in size
Method in brief: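 Cytotoxicity counter screen run in the same wells as the PXR luciferase assay, using PXR-Luc HepG2 cells in charcoal-stripped serum medium. Viability: CellTiter-Fluor fluorescence after 24hr compound treatment.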

[18] = target: Progesterone receptor (Homo sapiens) (UniProt P06401); test: qHTS assay to identify small molecule antagonists of the progesterone receptor (PR) signaling pathway (AID 1346795; active means well fitted inhibition curve with a large enough effect in the signal ratio in the repeat runs, not every such curve was filed as active; the % refers to the signal ratio)
Method in brief: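 Antagonist mode: compounds tested against 1 nM (final) promegestone stimulation in HEK293T cells expressing PR-UAS-bla reporter, 16 hr at 37C, 5% CO2; beta-lactamase activity detected via B/G FRET substrate after 2 hr at room temperature.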

[19] = target: Estrogen receptor beta (Homo sapiens) (UniProt Q92731); test: qHTS assay to identify small molecule antagonists of the estrogen receptor beta (ER-beta) signaling pathway (AID 1259378; active means well fitted inhibition curve with a large enough effect in the signal ratio in the repeat runs, not every such curve was filed as active; the % refers to the signal ratio)
Method in brief: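 ER-beta-UAS-bla HEK293T cells in 2% charcoal-stripped FBS medium treated with compound plus 1nM final 17-beta-estradiol for 16 hr at 37C. Beta-lactamase reporter read by FRET substrate fluorescence after 2 hours at room temperature.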

## CC1=C(C(=O)Nc2ccccc2)SCCO1
[1]
  Potency: inactive
[2]
  Potency: inactive
[3]
  Potency: inactive
[4]
  outcome: inactive
[5]
  Potency: inactive
[6]
  Potency: inactive
[7]
  Potency: inactive
[8]
  Potency: inactive
[9]
  Potency: inactive
[10]
  Potency: inactive
[11]
  Potency: inactive
[12]
  Potency: inactive
[13]
  Potency: inactive
[14]
  Potency: inactive
[15]
  Potency: inactive
[16]
  outcome: inactive
[17]
  Potency: inactive

## Clc1cccc(C(Cl)(Cl)Cl)n1
[1]
  Potency: inactive
[2]
  Potency: inactive
[3]
  Potency: inactive
[4]
  outcome: inactive
[5]
  Potency: inactive
[6]
  Potency: inactive
[7]
  Potency: inactive
[8]
  Potency: inactive
[9]
  Potency: inactive
[18]
  Potency: inactive
[10]
  Potency: inactive
[11]
  Potency: inactive
[12]
  Potency: inactive
[13]
  Potency: inactive
[14]
  Potency: inactive
[17]
  Potency: inactive

## Cn1c(-c2ccccc2)cc(-c2ccccc2)[n+]1C
[1]
  Potency: inactive
[19]
  Potency: inactive
[2]
  Potency: 24.3 µM (active) and 19.3 µM (active)
[3]
  Potency: inactive
[5]
  Potency: inactive
[6]
  Potency: inactive
[7]
  Potency: inactive
[9]
  Potency: inactive
[18]
  Potency: inactive
[10]
  Potency: inactive
[11]
  Potency: inactive
[12]
  Potency: inactive
[13]
  Potency: inactive
[14]
  Potency: inactive
[15]
  Potency: inactive
[16]
  outcome: inactive
[17]
  Potency: inactive

## COC(=O)Nc1nc2ccccc2[nH]1
[1]
  Potency: inactive
[19]
  Potency: inactive
[2]
  Potency: inactive
[3]
  Potency: inactive
[4]
  outcome: inactive
[5]
  Potency: inactive
[6]
  Potency: inactive
[7]
  Potency: inactive
[8]
  Potency: inactive
[9]
  Potency: inactive
[18]
  Potency: inactive
[10]
  Potency: inactive
[11]
  Potency: inactive
[12]
  Potency: inactive
[13]
  Potency: inactive
[14]
  Potency: inactive
[15]
  Potency: inactive
[16]
  outcome: inactive
[17]
  Potency: inactive

## CC1(C)Cc2cccc(O)c2O1
[1]
  Potency: inactive
[19]
  Potency: inactive
[2]
  Potency: inactive
[3]
  Potency: inactive
[5]
  Potency: inactive
[6]
  Potency: inactive
[7]
  Potency: inactive
[8]
  Potency: inactive
[9]
  Potency: inactive
[18]
  Potency: inactive
[10]
  Potency: inactive
[11]
  Potency: inactive
[12]
  Potency: inactive
[13]
  Potency: inactive
[14]
  Potency: inactive
[15]
  Potency: inactive
[16]
  outcome: inactive
[17]
  Potency: inactive

## CC(C)(O)C(=O)Nc1ccc([N+](=O)[O-])c(C(F)(F)F)c1
[1]
  Potency: inactive
[19]
  Potency: inactive
[3]
  Potency: inactive
[5]
  Potency: inactive
[6]
  Potency: inactive
[7]
  Potency: inactive
[8]
  Potency: inactive
[9]
  Potency: inactive
[10]
  Potency: inactive
[12]
  Potency: inactive
[13]
  Potency: inactive
[14]
  Potency: inactive

## Brc1ccc(Br)cc1
[1]
  Potency: inactive
[19]
  Potency: inactive
[2]
  Potency: inactive
[3]
  Potency: inactive
[5]
  Potency: inactive
[6]
  Potency: inactive
[7]
  Potency: inactive
[8]
  Potency: inactive
[9]
  Potency: inactive
[18]
  Potency: inactive
[10]
  Potency: inactive
[11]
  Potency: inactive
[12]
  Potency: inactive
[13]
  Potency: inactive
[14]
  Potency: inactive
[17]
  Potency: inactive

## Cc1ccc(N=CN(C)C=Nc2ccc(C)cc2C)c(C)c1
[1]
  Potency: inactive
[19]
  Potency: inactive
[2]
  Potency: inactive
[3]
  Potency: 54.7 µM (active) and 30.6 µM (active) and inactive
[5]
  Potency: inactive
[6]
  Potency: inactive
[7]
  Potency: inactive
[8]
  Potency: inactive
[9]
  Potency: inactive
[18]
  Potency: inactive
[10]
  Potency: inactive
[11]
  Potency: inactive
[12]
  Potency: inactive
[13]
  Potency: inactive
[14]
  Potency: inactive
[15]
  Potency: inactive
[16]
  outcome: inactive
[17]
  Potency: inactive
